Screens from PubChem.
Most compounds without a hit are left out; they make up all but 8% or so of the library.
HT1080NT lethal – kills 2HG-producing HT-1080-NT fibrosarcoma cells; HT-1080-NT fibrosarcoma viability, CellTiter-Glo ATP luminescence, 48 h; Potency, µM (doses to about 46.1 µM), for the others: top-dose activity, negative = less viability, most hits filed as cytotoxic; actives 1.6% (n = 360,000);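 note: NT is the 2HG producing partner of a matched IDH1 knockdown line; 0% = DMSO-treated cells and -100% = media-only wells without cells; nearly all actives have a fitted effect of over 55% in size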
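750 cells/well, RPMI + 5% FBS; 2 h settle, compound pin-transfer, 48 h at 37 degrees C. CellTiter-Glo 10 min RT, luminescence. Normalized to DMSO and media-only wells.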
KB-3-1 tox – kills parental KB-3-1 adenocarcinoma cells; KB-3-1 viability, CellTiter-Glo ATP luminescence, 72 h; Potency, µM (top dose mostly 46.1 µM), most hits filed as cytotoxic; actives 1.4% (n = 400,000); AID 1347075; note: % is set by controls: 0 for no effect and ±100 for the full control effect; nearly all actives have a fitted effect of over 60% in size
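Screening of KB-3-1 cells (DMEM, 10% FBS, phenol-red free) ran from lowest to highest compound concentration; after 72 h at 37 °C viability was read luminescently and curves fitted.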
MCF10A rereplic – inducers of DNA re-replication in MCF 10A breast cells; MCF 10A DNA re-replication, Hoechst nuclear intensity, 48 h; Potency, µM (top dose mostly 46.1 µM), inactives show top-dose activity, positive = re-replication, hits mostly activators; actives 2.9% (n = 350,000); AID 624296; note: % of control where 0% means no effect; nearly all actives have a fitted effect of over 50% in size
KB-V1 MDR tox – KB-V1 MDR subline cytotoxicity. actives 3.4% (n = 400,000). Potency, µM (top dose mostly 46.1 µM), actives largely listed as cytotoxic. KB-V1 MDR cells viability, CellTiter-Glo, 72 h. AID 1347076; note: % is set by controls: 0 for no effect and ±100 for the full control effect; nearly all actives have a fitted effect of over 60% in size
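Cytotoxicity toward P-gp-expressing KB-V1 cells was determined as loss of CellTiter-Glo luminescence after 72 h at 37 degrees C. Compounds were tested in quantitative HTS format across a concentration range, with curves fitted to normalized data.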
SW480 rerep – inducers of DNA re-replication in SW480 colon cancer cells; actives 1.8% (n = 340,000); SW480 DNA re-replication, Hoechst DNA content imaging, 48 h; Potency, µM (titrated, usually from 46.1 µM), for inactives: at the top dose re-replication activation, usual class: activators; note: % of control where 0% means no effect; nearly all actives have a fitted effect of over 55% in size
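Compounds, transferred as 23 nL by pin tool, were incubated with cells for 48 hr; DNA content per nucleus was then quantified by Hoechst staining and fluorescence plate imaging.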
HT1080 IDH1KD tx – toxicity to HT-1080 IDH1 knockdown cells (counter line). HT-1080 IDH1 knockdown viability, ATP luminescence, 48 h. Potency, µM (doses to about 46.1 µM), without a hit: at the top dose activity, negative = toxicity, hits mostly cytotoxic. actives 2% (n = 360,000);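 note: 0% = DMSO wells and -100% = cell-free medium wells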
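Using the IDH1-knockdown HT-1080 line run in the same batch and compound series as the NT line, viability after 48 h at 37 °C was determined by CellTiter-Glo luminescence and expressed as % activity.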
* = called active by the depositor; i = inactive; ? = inconclusive; . = not tested or not shown; ! = not confirmed by another sample; [ ] = another dose, or the depositor's remark. Calls come from the whole dose curve; as a rule, active = well fitted curve in the direction sought with a large enough effect; inconclusive = small, poorly fitted or top-dose-only effect, or another doubt; inactive = no such curve, though single readings can be large; an effect the other way counts as inactive or inconclusive. Potency is the fitted concentration of half-maximal effect.

SMILES | HT1080NT lethal | KB-3-1 tox | MCF10A rereplic | KB-V1 MDR tox | SW480 rerep | HT1080 IDH1KD tx
CCOc1ccc(C(O)(CCC(C)C)C(CN2CCOCC2)c2ccccc2)cc1 (stereo not drawn) | ? | i | ? | ? | 23µM* | 18µM*
Cc1nc(Nc2nc(CSc3ccc(Cl)cc3)cc(=O)[nH]2)nc2ccccc12 | 18% | i | 12% | i | ? | 12%
CC(C)c1ccc(N2C=Nc3ccc(C(C)C)cc3C2)cc1 | ? | ? | ? | i | 7% | 23µM*
COc1ccc(-c2cc3c(nn2)-c2ccccc2C3=O)cc1 | -24% | ? | -25% | 7.3µM* | 12% | -15%
COc1ccc(NC(=O)CSCC(=O)Nc2ccccc2N2CCCC2)cc1 | -9% | i | 3% | i | -5% | -12%
CN(Cc1ccc(Br)s1)C(=O)CNC(=O)c1ccc2c(c1)OCO2 | -1% | i | -1% | 21µM* | -8% | 1%
O=C(c1cccc(S(=O)(=O)Nc2ccccc2Cl)c1)N1CCC1 | 1% | i | 0% | i | -2% | 0%
CC1=CC(C)(C)Nc2ccc(OC(=O)c3ccco3)cc21 | 2.8µM* | i | 4.1µM* | i | 18µM* | ?
COc1ccc(-c2oc(=O)c3cc(OC)c(OC)cc3c2C#CC2(O)CCCCC2)cc1 | 10% | i | 2.1µM* | ? | -11%[9.22 µM] | 9%
COc1ccc(-c2oc(=O)c3cc(OC)c(OC)cc3c2C#CCCCO)cc1 | -11% | i | ? | i | 19% | -4%
O=C(CCCN1CCC(C(=O)c2ccc(F)cc2)CC1)c1ccc(F)cc1 | 11% | i | 21µM*! | i | -25% | 4%
O=C(O)C1CCN(c2c([N+](=O)[O-])cc(C(F)(F)F)cc2[N+](=O)[O-])CC1 | 12% | i | 1% | i | -9% | 11%
Fc1ccc(CNCc2ccccc2C(F)(F)F)cc1 | 2% | i | -1% | i | 18µM* | 4%
CN(Cc1ccccc1)c1nc(-c2ccc([N+](=O)[O-])cc2)nc2ccccc12 | 2% | i | 16% | i | 1% | -3%
CCN(CC)c1ccc(-c2c(C#N)c(N)nc(OC)c2C#N)cc1 | ? | i | ? | ? | ? | ?
Cc1nn2c(N3CCN(C(=O)c4ccco4)CC3)cc(C(C)(C)C)nc2c1-c1ccccc1 | -5% | ? | -3% | 18µM* | -6% | -5%[9.24 µM]
CCCCCCCn1c(=N)n(CC(O)c2ccco2)c2ccccc21 (stereo not drawn) | 16µM* | i | ? | ? | -38% | 23µM*
O=C(CCN1CCCCCC1)c1ccccc1 | 12% | i | -2% | i | -2% | 3%
O=S(=O)(Nc1cccc(-c2ccc(N3CCOCC3)nn2)c1)c1cc(C(F)(F)F)ccc1Cl | . | i | . | i | . | .
COc1ccc(CC(=O)OCC(=O)Nc2ccc(C(=O)Nc3ccc(OC)cc3)cc2)cc1 | -3% | ? | 1% | i | -23% | 1%
CC(=O)N1CCc2cc(S(=O)(=O)C(C)CC(=O)Nc3ccc(Br)c(C)c3)ccc21 (stereo not drawn) | . | i | . | ? | . | .
Cc1ccc2nc(-c3ccc(SCC(=O)N4CCc5ccccc54)nc3)[nH]c2c1 | 3% | ? | ? | 4.1µM* | ? | 0%
COc1ccc2oc3cc(C)[n+]([O-])c(-c4ccc(Br)cc4)c3c2c1 | -8% | ? | ? | 2.9µM* | -6% | -5%
CC(=O)Nc1ccc(C(=O)N2CCCC(c3cc(C(=O)Nc4ccccc4Cl)no3)C2)cc1 (stereo not drawn) | ? | i | . | i | . | 18%
COc1ccc(C2=Nn3c(nnc3-c3ccccc3Cl)SC2)cc1OC1CCCC1 | . | ? | 16µM* | i | 21µM* | .
SMILES | HT1080NT lethal | KB-3-1 tox | MCF10A rereplic | KB-V1 MDR tox | SW480 rerep | HT1080 IDH1KD tx
COc1ccc(OC)c(C2=NOC(C(=O)Nc3cccnc3)C2)c1 (stereo not drawn) | 16% | i | -8% | 23µM* | -2% | 25%
CC1CCCCN1C(=O)C1CCN(c2nc(-c3ccccc3)nc3c2CCC3)CC1 (stereo not drawn) | -1% | 21µM* | ? | i | 0% | 11%
CCOc1ccc(-n2ccnc2SCC(=O)N2CCCc3ccccc32)cc1 | -5% | i | -4% | 12µM* | -1% | -5%
CCc1ccc(NC(=O)/C(C#N)=C/c2cc3ccc(C)cc3nc2N2CCOCC2)cc1 | -11% | i | 8.2µM* | i | -3% | -13%
COC(=O)c1ccc(CSc2nc3sc(C)c(C)c3c(=O)[nH]2)cc1 | 0% | i | -1% | i | -31% | 0%
CCCNC(=O)c1cnc(Sc2ncc(C(F)(F)F)cc2Cl)n1C | 7% | i | 1% | ? | 5% | 1%
CCOc1cc2c(cc1O)C(=NO)CC1C2CCC2(C)C(O)CCC12 (stereo not drawn) | 0.29µM* | i | ? | i | ? | ?
Cc1ccc(C(=O)CN(C(=O)c2ccc(Cl)cc2)N2C(=O)c3ccccc3C2=O)cc1 | -2% | i | -2% | i | -4% | -3%
O=C(C1CCC(CNS(=O)(=O)c2cccc3nsnc23)CC1)N1CCN(c2ccccn2)CC1 (stereo not drawn) | -17% | i | -2% | 18µM* | -26% | -11%
CC(C)c1ccc(NC(=O)C2(C)Cc3c(-c4ccc(C(N)=O)cc4)ccnc3O2)cc1 (stereo not drawn) | -19% | i | . | i | . | -13%
COc1ccc(-c2c[n+]3c(n2-c2ccccc2)CCCCC3)cc1 | ? | 9.2µM* | -2% | i | -6% | ?
Cc1cccc(NC(=O)c2ccc(NC(=O)CC3SC(N4CCCC4)=NC3=O)cc2)n1 (stereo not drawn) | 8% | i | 0% | i | 15% | 10%
O=C(COC(=O)CCc1ccccc1)NC(c1ccccc1)c1ccccc1 | -1% | i | 0% | i | 0% | -3%
COc1cccc(NS(=O)(=O)c2ccc3[nH]cc(C(=O)NCCc4ccccc4)c(=O)c3c2)c1 | . | i | . | i | . | .
